This note sets out measurements from PubChem BioAssay AID624305 (National Center for Advancing Translational Sciences (NCATS), 2012).

Results filed as inconclusive are left out. Unmarked numbers belong to inactive results. The source made the active and inactive calls. Calls follow the shape of the dose curve; as a rule, active = well fitted activation curve with a large enough effect; inconclusive = small, poorly fitted or top-dose-only effect; inactive = no such curve, though single readings can be large or run the other way.
Potency is read from the fitted curve at half-maximal effect.

A short description of this assay: qHTS assay for re-activators of p53 using a Luc reporter: Hit Validation. Also: nearly all actives have a fitted effect of over 75% in size. As to activation: 0% is about no effect. Conditions: p53-responsive luciferase reporter cells, luminescence, H1299 line expressing heat-sensitive Ala138Val p53; series mostly up to 46.1 µM. The gist of the method:
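H1299 (p53-null) cells stably carrying p53-A138V and a BP100-luciferase reporter, 1000 cells/well, treated 24 h at 37 deg C. Compounds at several concentrations, 1:5 dilution; nocodazole control; luminescence read after 10 min with detection reagent.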
Turning to `CCOC(=O)NC1(Nc2ccc(C)cc2)Oc2ccccc2O1`, the Potency is 16.4 µM (active).
The same measure, in the same setting: the same measure for `COc1ccc(-c2nsc3c(N4CCCC4)ncnc23)cc1`: 0.092 µM (active); for `CCCCC(=O)NC(c1ccc(Cl)cc1Cl)c1ccc2cccnc2c1O` (stereo not drawn): 20.6 µM (active).
Still for that read-out and setting: the same measure for `CC(C)c1ccc(NC(=O)c2snc3ccc(Cl)cc23)cc1`: 5.8 µM (active).
Consider `COc1cc(NC(=O)CN2CCCCC2)c(C)cc1[N+](=O)[O-]`, for which the activation was 9.16% [at 9.22 µM].
With `CCOC(=O)c1c(NC(=O)C2COc3ccccc3O2)sc2c1CCN(Cc1ccccc1)C2` (stereo not drawn), the Potency result was “inactive”.
On to `C(=N\Nc1nc2ccccc2s1)/c1ccc2c(c1)OCO2`, for which the Potency is 2.59 µM (active).
The same measure, in the same setting: the same measure for `Cc1cc(C(=O)Nc2ccc(Br)cn2)sc1C`: 2.06 µM (active); for `O=C(Nc1cccc(O)c1)C(=O)Nc1ccccn1`: 2.31 µM (active).
On the same count and under the same terms, the same measure for `Cc1ccc(NC(=S)NCC2CCCO2)c(OC(F)F)c1` (stereo not drawn): “inactive”.
The same measure, in the same setting: the same measure for `N/C(=N\OC(=O)c1cc(Cl)ccc1Cl)c1ccccn1`: 0.92 µM (active); for `COc1ccc(-c2cc3ccc(F)cc3cn2)cc1`: 0.92 µM (active); for `COc1cccc(/C=N/NC(=O)CCc2n[nH]c(=O)[nH]c2=O)c1O`: “inactive”.
In the case of `O=C(NC(=S)Nc1cccc(O)c1)C1CCCCC1`, the Potency is 14.6 µM (active).
As for `Cc1occc1C(=O)NNC(=S)Nc1ccccc1C(F)(F)F`, the Potency was 13 µM (active).
Still for that read-out and setting: the same measure for `C/C(=N\NS(=O)(=O)c1ccc(Cl)cc1)c1ccc(NC(=O)c2ccco2)cc1`: “inactive”.
Same read-out and setting: the same measure for `COc1ccc(C(C#N)N2N=C(c3ccccc3)CC2c2ccccc2)cc1OC` (stereo not drawn): “inactive”; for `Cc1cc(C)nc(SCC(=O)OCC(=O)Nc2nc3ccccc3s2)n1`: “inactive”.
The same measure, in the same setting: the same measure for `Cc1ccccc1S(=O)(=O)Nc1nc2ccccc2nc1N1CCc2ccccc2C1`: “inactive”; for `S=c1[nH]nc(-c2ccco2)n1Cc1ccccc1`: “inactive”; for `CC1Cc2ccccc2N1C(=O)COC(=O)C1(c2ccccc2F)CCCC1` (stereo not drawn): “inactive”.
For `O=C(Nc1ccc(Cl)cn1)C1CCN(c2ncnc3c2nc2n3CCCCC2)CC1`, the Potency entry is “inactive”.
Still for that read-out and setting: the same measure for `Cc1ccc(-c2cc(-c3ccccc3Cl)[nH]n2)c(O)c1`: 14.6 µM (active); for `CC(=O)N1CCC(C(=O)Nc2ccc(S(=O)(=O)NCCc3ccccc3)cc2)CC1`: “inactive”; for `COc1ccc(-n2cc(-c3ccccc3)[nH]c2=S)cc1`: 11.6 µM (active).
As for `COc1ccc2[nH]c(=O)c3c(c2c1)OC(C)(C)C=C3`, the Potency entry was “inactive”.
The same measure, in the same setting: the same measure for `Cc1cc(NC(=O)c2c(F)c(F)c(F)c(F)c2F)no1`: “inactive”.
On the same count and under the same terms, the same measure for `O=C(/C=C/Nc1ccccc1C(=O)O)c1cccs1`: “inactive”; for `CC1CCN(C2=C(NS(=O)(=O)c3ccc(Br)cc3)C(=O)c3ccccc3C2=O)CC1`: “inactive”.
The same measure, in the same setting: the same measure for `COc1ccc([N+](=O)[O-])cc1NC(=O)C1CCCCC1C(=O)O` (stereo not drawn): “inactive”; for `ON=C1c2cc(OCCN3CCCCC3)ccc2-c2ccc(OCCN3CCCCC3)cc21`: “inactive”.
In the case of `CC1CCCN(C(=O)CN2C(=O)c3ccccc3S2(=O)=O)C1` (stereo not drawn), the Potency was 23.1 µM (active).
For the molecule `CCN1CCc2c(sc(NC(=O)c3ccc(S(=O)(=O)N4CCCC4)cc3)c2C(=O)NC)C1`, the Potency entry was “inactive”.
The same measure, in the same setting: the same measure for `Cc1ccc(-c2cc3nc(C)cc(NCc4ccco4)n3n2)cc1`: 7.31 µM (active).
On to `Cc1ccc2nc(SCn3nnc4ccccc4c3=O)[nH]c2c1`, for which the Potency is 1.3 µM (active).
Same read-out and setting: the same measure for `Cc1cc(NC(=O)c2ccco2)sc1C`: 18.4 µM (active); for `COc1ccc(C(=O)N/N=C(\C)c2ccccn2)cc1OC`: 13 µM (active).
Still for that read-out and setting: the same measure for `CCCCCCC[C@@H](C/C=C/CCC(=O)N(C)C/C(=C/Cl)C/C(=C\C(=O)N1CC(OC)=CC1=O)OC)OC`: 5.8 µM (active).
